Molecules are shown by their SMILES. Screen size: about 2,300 compounds; about 1,100 (48%) were called active. The set was probably picked from earlier hits. The list shows a part of the results. Entries with a potency or affinity are not part of this list. Unmarked numbers belong to inactive results. No rule for the calls is given here.

This test is described as follows: inhibitors in S. typhi counter-screen strain, dose response, counter-screen for PhoP regulon inhibitor project, fluorescence, 4 h (AID 2384). Particulars: S. typhi GFP reporter counter-screen; series mostly up to 150 µM; inhibition: at the top concentration. A general note: The purpose of a counterscreen is to sort out artefacts and off-target activity.
For orientation: inhibition means the drop in the measured response relative to a control, in per cent. Regarding `COc1ccc(/C=N/NC(=O)c2cccnc2)c(C(=O)O)c1OC`, the “inhibition” value is -21.9%.
In the case of `COc1cc(/C=C(/C#N)C(=O)Nc2ccccc2)c(Br)cc1OCc1ccc(C(=O)O)cc1`, the “inhibition” value was 1.17%.
For `N#C/C(=C\c1ccc(O)c(O)c1)C(=O)c1ccc(O)c(O)c1` the value was 3.1%.
For `COc1ccc(OC)c(C(=O)c2ccc(C(=O)O)cc2)c1`, the “inhibition” value was 21%.
With `COc1ccc(/C=N/NC2=NCCCCC2)c(OC)c1`, the inhibition is 15.8% [at 9.38 µM].
On to `CC(Oc1ccc(/C=N/NC(=O)Cc2cccc3ccccc23)cc1)C(=O)O` (stereo unspecified), for which the “inhibition” value is -15.5%.
For the compound `COc1ccc2nc(C)cc(Nc3ccc(N4CCOCC4)cc3)c2c1`, the “inhibition” value was 11.6%.
To `COc1ccc(CNC(=O)C(c2cccs2)N(C(=O)c2csnn2)C2CC2)cc1` (stereo unspecified) belongs 4.17%; to `COC(=O)c1ccc(NC(=O)c2ccccc2N(C)S(=O)(=O)c2ccccc2)cc1`, -15.2%.
Consider `Cc1ccc(N/N=C/c2ccncc2)cc1`, for which the “inhibition” value was 5.95%.
Regarding `Cc1ccc(-c2ccccc2NC(=O)CS(=O)CC(=O)Nc2ccc(C)c(Cl)c2)o1` (stereo unspecified), the “inhibition” value was -36.7%.
Take `COc1ccc(-n2c3c(cc(C(=O)Nc4cccc(C)n4)c2=O)C(=O)CC(C)(C)C3)cc1`: the “inhibition” value is 8.91%.
For `CNc1nc(SC)n(C)c(=O)c1N=O` the value was 28.2%.
Regarding `Cc1ccc(NC(=S)Nc2ccc(S(=O)(=O)Nc3ncccn3)cc2)cc1Cl`, the “inhibition” value was -48.7%.
For `CCOC(=O)c1cc(-c2ccc(F)cc2)n(CCC(=O)NC2CCN(Cc3ccccc3)CC2)c1C` the value was 16.4%; for `O=C(CCCCCn1c(=S)[nH]c2ccc(N3CCOCC3)cc2c1=O)NC1CCN(Cc2ccccc2)CC1`, 4.3%.
`Cc1ccc(CCNC(=O)C2CCN(S(=O)(=O)N3CCCC3)CC2)cc1`: the “inhibition” value is 5.6%.
Turning to `Cc1c(C)n(C)c2ccc(C(=O)NCCCN3CCCC3)cc12`, the “inhibition” value is 23.2%.
For the compound `CC1CCN(c2nc3ccc(C(=O)NCCCN4CCCCC4)cc3s2)CC1`, the “inhibition” value was -15.2%.
As to `COCC1CCCN(Cc2cn[nH]c2-c2cc3ccccc3o2)C1` (stereo unspecified), the “inhibition” value is -4.44%.
For `O=C(c1ccc2c3c(cccc13)CC2)C1CCCN(Cc2ncc[nH]2)C1` (stereo unspecified) the value was 5.85%; for `O=c1cc(-c2ccc(Cl)cc2)[nH][nH]1`, -29.4%.
For `COc1ccc2c(c1)c1nc(SCC(C)C)n(CCO)c(=O)c1n2C`, the “inhibition” value was -6.72%.
For the compound `O=C(CN(C(=O)CNS(=O)(=O)c1ccccc1)C1CCCC1)NCc1ccco1`, the “inhibition” value is 10.6%.
To `CCn1c(CNC(=O)c2ccc(OC)cc2)nnc1SC` belongs 13.5%; to `COc1ccc(C(=O)CSc2nnc(-c3cnccn3)n2Cc2ccco2)cc1`, -5.15%.
For `CN(C)S(=O)(=O)c1cccc(NC(=O)c2cnccn2)c1` the value was -8.09%.
In the case of `CC(=O)Nc1ccccc1-c1nc2ccc(C(=O)N3CCN(c4cc(C)ccc4C)CC3)cc2[nH]c1=O`, the “inhibition” value is -15.4%.
For the compound `COc1cccc(/C=N/NC(=O)C(=O)N2CCCC2)c1O`, the “inhibition” value is 36.2%.
Turning to `C/C(=N\NC(=O)c1c(Br)c(C)nn1C)c1ccc(NC(=O)c2ccoc2C)cc1`, the “inhibition” value is -10.8%.
To `COc1cccc(/C=N/NC(=O)CSCC(=O)Nc2ccccc2)c1O` belongs 35.8%; to `COc1cccc(/C=N/NC(=O)CO/N=C(\C)c2cccs2)c1OC`, 1.19%; to `Cn1cc(C(=O)N/N=C/C(Br)=C/c2ccccc2)ccc1=O`, -0.23%.
With `O=C(Nc1ccc2[nH]c(=S)sc2c1)Nc1ccccc1F`, the “inhibition” value is 38.3%.
Regarding `CC1=C([N+](=O)[O-])C(c2cccc(Br)c2)C2=C(N1)c1ccccc1C2=O` (stereo unspecified), the “inhibition” value was 3.59%.
For the compound `Cn1nnnc1SCc1nnc(-c2ccccc2Br)o1`, the “inhibition” value is 25.7%.
Take `Cc1c(C)c2ccc(OC(C)C(=O)N[C@@H](Cc3c[nH]c4ccccc34)C(=O)O)c(C)c2oc1=O` (stereo partly specified): the “inhibition” value was 9.71%.
Turning to `COc1ccc(-c2nnn(-c3ccc(Cl)cc3Cl)c2N)cc1`, the “inhibition” value is 15.7%.
Turning to `CC(=O)Oc1ccc(C(=O)Nc2ccc3c(c2)C(=O)N(CCC(=O)O)C3=O)cc1`, the “inhibition” value was 19.9%.
To `Cc1ccccc1-n1ncc2c([N+](=O)[O-])cc([N+](=O)[O-])cc21` belongs 22.4%; to `COc1cc(NS(=O)(=O)c2ccc(NC(=S)Nc3ccccc3)cc2)nc(OC)n1`, -64.8%.
In the case of `Cc1[nH]n(-c2ccccc2)c(=O)c1C(c1cccc([N+](=O)[O-])c1O)c1c(C)[nH]n(-c2ccccc2)c1=O`, the “inhibition” value is 38.4%.
In the case of `Cc1ccc(-n2[nH]c(C)c(C=NCc3ccncc3)c2=O)cc1`, the “inhibition” value was -25.8%.
For the compound `COc1ccc(CCNC(=O)CSc2ccc(-c3ccncc3)nn2)cc1`, the “inhibition” value was -28.5%.
For `O=C(CCN1CCC(c2ccccc2)C1)c1ccc2c(c1)OCCO2` (stereo unspecified) the value was 32.1%.
For `O=C(Nc1ccc2c(c1)OCCO2)C(=S)NCc1ccccc1` the value was -17.1%; for `Cc1ccc(N(C(=O)c2sc(C)nc2C)C(C(=O)NCc2ccco2)c2ccccc2)cc1` (stereo unspecified), 20.7%.
As for `COc1ccc(C2=NN3C(=O)c4c(ccc(OC)c4OC)C3C2)cc1` (stereo unspecified), the “inhibition” value was 33.9%.
As to `O=[N+]([O-])c1cccnc1S(=O)(=O)c1ccccc1`, the “inhibition” value was 5.22%.
For `O=c1ccnc(Sc2ncccc2[N+](=O)[O-])[nH]1` the value was 38.7%; for `CC(=O)NS(=O)(=O)c1ccc(Nc2ccc([N+](=O)[O-])c3nonc23)cc1`, 2.51%.
As to `COc1ccc(CCN(C(=O)C(F)(F)F)C(C(=O)NC2CCCC2)c2cccs2)cc1` (stereo unspecified), the “inhibition” value was 3.89%.
As to `CCCCNC(=O)NS(=O)(=O)c1ccc(C(=O)OC)o1`, the “inhibition” value is -10.3%.
Consider `CC(C)OC(=O)c1cccc(C(=O)Oc2ccc(Br)cc2)n1`, for which the “inhibition” value was -9.99%.
For `Nc1ccc(S(=O)(=O)Nc2ccc(Cl)nn2)cc1` the value was -47%; for `CN1CCN(C2=Cc3cc(Cl)ccc3Sc3cc(F)ccc32)CC1`, 30%.
`CN1CCN(c2ccc(C(=O)c3cn(-c4ccc(F)c(Cl)c4)nn3)cc2)CC1`: the “inhibition” value was 5.83%.
For `CCc1nnc(NS(=O)(=O)c2ccc(N=Cc3c(C)[nH]n(-c4ccc(C)cc4)c3=O)cc2)s1` the value was 33%.
On to `COC(=O)C1=C(C)N(C2CCCC2)C(=O)C1(NC(C)=O)C(F)(F)F` (stereo unspecified), for which the “inhibition” value is -13.7%.
Consider `O=C(CN(Cc1ccco1)C(=O)CNS(=O)(=O)c1ccc(Cl)cc1)NCc1ccc(F)cc1`, for which the “inhibition” value is -17.2%.
For the compound `CN(C)CCN1C(=O)C(O)=C(C(=O)c2cc3ccccc3o2)C1c1ccccn1` (stereo unspecified), the “inhibition” value is -12.4%.
`CC(=O)c1ccc(OC(=O)c2cc3ccccc3oc2=O)cc1`: the “inhibition” value is 14.8%.
As for `O=C(O)c1ccc(S(=O)(=O)NC2CC2)cc1`, the “inhibition” value was 16%.
As for `CCCCOc1ccc(-c2nnn(CC(=O)Nc3ncc(CC(=O)OCC)s3)n2)cc1`, the “inhibition” value is -14%.
As to `Cc1cccc(OCc2nnc(SCC(=O)N3CCCC3)n2C)c1`, the “inhibition” value was 9.88%.
For `Cc1ccc(OCCCCn2c(CO)nc3ccccc32)cc1` the value was 22.4%.

(Values after PubChem BioAssay AID2384 (Southern Research Specialized Biocontainment Screening …, 2010).)
